Compound activity deposited in PubChem by National Center for Advancing Translational Sciences (NCATS).
Shown are actives, neighbours in structure and some others; about 8% of the full set was active somewhere.
HT1080-NT tox = kills 2HG-producing HT-1080-NT fibrosarcoma cells | HT-1080-NT fibrosarcoma viability, CellTiter-Glo ATP luminescence, 48 h | Potency, µM (doses to about 46.1 µM), without a hit: at the highest dose activity, negative = less viability, usual class: cytotoxic | hit rate 1.6% among 360,000 | AID 686970;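 further: NT is the 2HG producing partner of a matched IDH1 knockdown line; 0% = DMSO-treated cells and -100% = media-only wells without cells; nearly all actives have a fitted effect of over 55% in size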
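Compounds were tested in concentration-response format on HT-1080-NT cells for 48 hours at 37 degrees C. Cell viability came from CellTiter-Glo luminescence; curves were classified by r2, response magnitude and activity.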
HT1080 IDH1KD tx = HT-1080 IDH1 knockdown cell toxicity (counter line); HT-1080 IDH1 knockdown viability, ATP luminescence, 48 h; Potency, µM (highest dose often 46.1 µM), inactives show at the highest dose activity, negative = toxicity, most hits filed as cytotoxic; hit rate 2% among 360,000; AID 686971;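 further: 0% = DMSO wells and -100% = cell-free medium wells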
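CellTiter-Glo luminescence after 48 h compound exposure at 37 degrees C of IDH1-knockdown HT-1080 cells in 5% FBS RPMI. %Activity scaled between DMSO wells and cell-free media wells, with curves fitted and assigned curve classes.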
SW480 rerep = inducers of DNA re-replication in SW480 colon cancer cells. Potency, µM (series often up to 46.1 µM), for inactives: top-dose re-replication activation, actives largely listed as activators. hit rate 1.8% among 340,000. SW480 DNA re-replication, Hoechst DNA content imaging, 48 h; further: % of control where 0% means no effect; nearly all actives have a fitted effect of over 55% in size
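First, 250 cells per well were seeded. Next, compound or vehicle (23 nL) was pinned in, plates sat 48 hr at 37 C. Finally Hoechst was added for 40 min before fluorescence scanning.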
KB-V1 cytotox = kills drug-selected multidrug resistant KB-V1 cells. KB-V1 MDR cells viability, CellTiter-Glo, 72 h. Potency, µM (series often up to 46.1 µM), actives largely listed as cytotoxic. hit rate 3.4% among 400,000. AID 1347076; further: on the % scale 0 is the no-effect control and ±100 the full control effect; nearly all actives have a fitted effect of over 60% in size
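Compound-treated KB-V1 multidrug-resistant cells, 72 h, 37 degrees C; viability by CellTiter-Glo. Fitted qHTS curves give the values.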
KB-3-1 cytotox = kills parental KB-3-1 adenocarcinoma cells; AID 1347075; hit rate 1.4% among 400,000; KB-3-1 viability, CellTiter-Glo ATP luminescence, 72 h; Potency, µM (titrated, usually from 46.1 µM), actives largely listed as cytotoxic; further: on the % scale 0 is the no-effect control and ±100 the full control effect; nearly all actives have a fitted effect of over 60% in size
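Cytotoxicity in the drug-sensitive parental line KB-3-1 was scored as loss of CellTiter-Glo luminescence following 72 h incubation with compound. Values come from curve fitting of normalized concentration-response data.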
MCF10A rereplic = inducers of DNA re-replication in MCF 10A breast cells; MCF 10A DNA re-replication, Hoechst nuclear intensity, 48 h; Potency, µM (doses to about 46.1 µM), inactives show at the top dose activity, positive = re-replication, hits mostly activators; hit rate 2.9% among 350,000; AID 624296; further: % of control where 0% means no effect; nearly all actives have a fitted effect of over 50% in size
Numbers without * were called inactive; i = inactive; ? = inconclusive; · = no result given. The call rests on the fitted dose curve; in most records, active means well fitted curve in the direction sought with a large enough effect; inconclusive means small, poorly fitted or top-dose-only effect, or another doubt; inactive means no such curve, though single readings can be large; an effect the other way counts as inactive or inconclusive. Potency means the concentration at half of the fitted maximal effect.

SMILES | HT1080-NT tox | HT1080 IDH1KD tx | SW480 rerep | KB-V1 cytotox | KB-3-1 cytotox | MCF10A rereplic
CCOC(=O)C1CCCN(C(=O)COC(=O)c2cccs2)C1 (configuration not stated) | 3% | 16% | -9% | i | i | -1%
CCCCn1nc(NC(=O)COC)c2cc3cc(OC)ccc3nc21 | 3% | 1% | 15µM* | i | i | 9%
CCOc1ccc(C(=O)NCc2ccncc2)cc1OCC | 10% | 14% | -8% | i | i | -2%
O=C(OCc1ccccc1)c1cccnc1 | · | · | 7% | · | · | 2%
Oc1ccccc1C=NNC(=S)NN=Cc1ccccc1O | ? | ? | 3.7µM* | ? | ? | 18µM*
COC(=O)c1c(NC(=O)CC2SC(N)=NC2=O)sc2c1CCC(C(C)(C)C)C2 (configuration not stated) | ? | ? | 24% | i | i | 23µM*
CCOc1cc(/C=N/NC(=O)c2cc(C)n(-c3ccc(F)cc3)c2C)ccc1O | 24% | -12% | -17% | i | ? | 11%
Cc1ccc2nc(-c3ccc(SCC(=O)N4CCc5ccccc54)nc3)[nH]c2c1 | 3% | 0% | ? | 4.1µM* | ? | ?
CCC(C)NC(=O)C1CCC(=O)N1CCc1ccccc1 (configuration not stated) | 12% | 17% | -1% | i | i | -1%
Cc1ccc2[nH]c(=O)c(CN(Cc3nnnn3C3CCCC3)C3CCCCC3)cc2c1 | 1% | -6% | 17% | i | i | 21%
O=C(NN1C(=O)c2ccccc2NC1c1ccco1)c1ccc(Br)cc1 (configuration not stated) | 6% | 1% | -15% | i | i | 0%
CC(=O)Nc1cc(C(=O)Nc2ccc3c(c2)N(C)C(=O)c2ccccc2S3)ccc1C | · | · | · | ? | 4.1µM* | ·
CC(N)c1csc(NC(=O)Nc2cccc(C(F)(F)F)c2)n1 (configuration not stated) | 18µM* | 23µM* | · | i | i | ·
Cc1ccc(NC(=O)c2nc(S(=O)(=O)Cc3ccccc3C)ncc2Cl)cc1C | ? | 16µM* | ? | 18µM* | ? | ?
COCCn1c(=N)c(C(=O)NCC2CCCO2)cc2c(=O)n3ccccc3nc21 (configuration not stated) | · | · | · | ? | i | ·
CC(=O)Nc1ccc(OCCCN2CCC(C(O)(c3ccccc3)c3ccccc3)CC2)cc1 | -24% | ? | · | i | i | ·
COc1ccc(-c2ccc(NS(=O)(=O)c3ccc(NC(C)=O)cc3)cc2)nn1 | · | · | · | i | i | ·
Cc1ccc(Cl)cc1N1CCN(C(=O)c2ccc(CS(=O)Cc3ccc(Cl)cc3)o2)CC1 (configuration not stated) | -17% | ? | 0% | i | i | ?
Cc1cc(OCc2cc(C(=O)N3CCN(CC4CC4)CC3)no2)cc(C)c1Cl | -18% | ? | ? | i | ? | 16%
CC1=C(C(=O)N(C(C)C)C(C)C)CC(CC(=O)NCC2CCCCC2)C(=O)N1Cc1ccc(C(C)(C)C)cc1 (configuration not stated) | ? | 23µM* | · | i | · | ·
CC#CCOC(=O)c1c(C)nc2sc3c(c2c1N)CCC(O)C3 (configuration not stated) | 23µM* | ? | -55% | 12µM* | ? | ?
CC(=O)N1CCc2c(sc3c2c(=O)n(-c2ccccc2)c(=O)n3CC(=O)Nc2ccccc2C)C1 | · | · | · | ? | i | ·
COc1ccc(-c2coc3c(C(=O)NCCN(C)C)cccc23)c(C)c1 | 26µM* | 16µM* | · | i | ? | ·
CCOc1cc(C(=S)N2CCOCC2)ccc1OC | 3% | -9% | 1% | i | i | 13µM*
